The full ranking holds about 33,000 sequences; the median of “E-score (-0.5 to 0.5)” is about -0.053, and the highest 2% start at about 0.37. The entries come from a sample that favours the highest values as a whole.
Target: Hap1 (UniProt P0CE41)
Experiment: PBM E-score (8-mer binding enrichment) (E-score (-0.5 to 0.5)); higher = stronger / more preferred TF binding
Settings: protein concentration: 200 nM; construct: GST-DNA-binding domain
Procedure: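 Universal 'all 10-mer' protein binding microarrays (Agilent AMADID 015681) probed with GST-tagged S. cerevisiae TFs (full-length or DBD) made by in vitro transcription/translation (PURExpress), about 100-200 nM. Bound TF was detected with fluorescent anti-GST. Each ungapped 8-mer (which stands for itself and its reverse complement) is scored by the PBM enrichment score (E-score), a modified Wilcoxon-Mann-Whitney statistic from -0.5 to +0.5, computed with the Universal PBM Analysis Suite. Scale: above 0.35 generally sequence-specific binding.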

Chain of UniProt P0CE41 (P0CE41 whole entry): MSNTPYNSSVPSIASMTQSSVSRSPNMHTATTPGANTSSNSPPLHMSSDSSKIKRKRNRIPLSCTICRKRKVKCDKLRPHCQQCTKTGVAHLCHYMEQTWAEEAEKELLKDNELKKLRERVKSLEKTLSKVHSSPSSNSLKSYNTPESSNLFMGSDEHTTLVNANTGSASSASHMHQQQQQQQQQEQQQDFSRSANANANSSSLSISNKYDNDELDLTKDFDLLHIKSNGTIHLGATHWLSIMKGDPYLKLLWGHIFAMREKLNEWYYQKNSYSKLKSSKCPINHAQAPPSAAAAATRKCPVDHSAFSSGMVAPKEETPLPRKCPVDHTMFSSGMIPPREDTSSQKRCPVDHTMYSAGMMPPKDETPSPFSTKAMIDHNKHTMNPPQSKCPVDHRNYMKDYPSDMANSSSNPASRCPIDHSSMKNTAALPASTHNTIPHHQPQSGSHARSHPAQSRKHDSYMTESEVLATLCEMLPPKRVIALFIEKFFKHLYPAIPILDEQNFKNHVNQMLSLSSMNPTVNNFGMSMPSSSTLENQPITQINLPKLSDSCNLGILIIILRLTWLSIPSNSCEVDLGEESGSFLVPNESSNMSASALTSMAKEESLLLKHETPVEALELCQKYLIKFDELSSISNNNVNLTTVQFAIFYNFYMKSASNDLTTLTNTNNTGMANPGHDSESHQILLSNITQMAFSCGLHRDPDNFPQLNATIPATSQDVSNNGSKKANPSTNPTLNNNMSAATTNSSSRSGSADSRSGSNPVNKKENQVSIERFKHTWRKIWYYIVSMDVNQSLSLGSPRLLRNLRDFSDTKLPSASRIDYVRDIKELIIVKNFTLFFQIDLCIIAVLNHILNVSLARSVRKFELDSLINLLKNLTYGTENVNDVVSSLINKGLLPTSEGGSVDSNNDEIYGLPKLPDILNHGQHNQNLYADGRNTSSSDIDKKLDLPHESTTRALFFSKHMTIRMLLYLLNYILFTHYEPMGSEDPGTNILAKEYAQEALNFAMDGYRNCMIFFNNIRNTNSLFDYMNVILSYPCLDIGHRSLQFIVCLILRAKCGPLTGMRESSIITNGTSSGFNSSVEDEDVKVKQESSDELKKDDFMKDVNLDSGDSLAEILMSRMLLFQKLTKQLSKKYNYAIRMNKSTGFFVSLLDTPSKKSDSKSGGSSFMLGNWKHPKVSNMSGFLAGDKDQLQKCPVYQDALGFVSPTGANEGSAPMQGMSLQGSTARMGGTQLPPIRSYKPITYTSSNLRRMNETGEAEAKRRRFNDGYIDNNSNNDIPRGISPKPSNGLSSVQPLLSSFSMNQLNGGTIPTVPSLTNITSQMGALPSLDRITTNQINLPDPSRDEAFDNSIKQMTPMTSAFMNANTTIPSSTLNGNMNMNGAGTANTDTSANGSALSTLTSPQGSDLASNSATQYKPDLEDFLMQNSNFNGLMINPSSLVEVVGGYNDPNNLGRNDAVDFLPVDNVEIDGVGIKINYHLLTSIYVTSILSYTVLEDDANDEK

Sequence | PBM E-score
CCCGCACC | 0.151
ATGCCAGG | -0.127
AAGTGCGA | 0.00701
TCTGTCCA | 0.00731
GCCCGGTA | 0.38
ATCTGAGA | -0.25
ACCCTCAG | -0.197
ATCGGGGG | 0.349
AATATCGG | 0.443
ATTTTCCA | -0.0537
ATTATCGA | -0.0673
ATAGCCCG | 0.173
GGCATCGA | -0.206
ATTTCCGA | 0.432
ACCGAGCA | 0.359
GCCGGCCA | 0.284
CTATCGTA | -0.17
GACCTCTC | 0.0308
AAATCGGC | 0.303
TCGGCCGA | 0.48
CCTTCGGC | 0.27
CGGTCCTA | 0.33
CCGGGGCG | 0.322
GGGAGTTA | 0.247
GCCTGGAC | -0.0392

Sequence | PBM E-score
CCTATGCG | 0.00275
CACGTCAC | -0.125
TCGGAGAA | 0.405
GTCCGCAC | 0.237
GGATATAC | 0.319
CGCGGAGC | 0.274
ACGGAAAA | 0.317
AGGCGTAT | -0.311
GAACATGA | -0.0648
GGTCCTAC | -0.0458
CCGCGGAA | 0.317
ACGTCCTG | -0.211
ACGCTCGA | -0.125
CTCTCATC | -0.159
ACTGGGAG | -0.0791
CCAAATGA | 0.00146
CATCGGAG | 0.292
GCAACTTA | 0.0419
ACCATGCG | -0.0491
CTGCTCCA | -0.239
AGTACCCG | 0.1
CCGGGCCG | 0.425
GGGATACC | 0.196
CCGGAACA | 0.376
CCGATTCC | 0.405

Sequence | PBM E-score
CTGCGAGA | -0.215
ACCCGATG | 0.3
GGCGATAA | 0.392
CATCGAGG | -0.23
ACCTCGAA | -0.135
CTCCGGGA | 0.392
GTAACGCA | 0.0607
AGAAATAA | 0.0188
GACGGGCC | 0.142
ATTCCGAA | 0.375
CCCGGGGC | 0.33
CGGCAATA | 0.408
GGTCCAAA | 0.0135
AAATGAAT | -0.213
GCGATATA | 0.24
ATTACCGC | 0.274
AGGTACGG | 0.0524
CCCGGGCA | 0.376
AGATAAGC | -0.0608
CGGTAATA | 0.408
GAGCGATC | 0.0915
ACCGGAGA | 0.43
AGTTTGTC | -0.117
AGTTATCG | 0.382
ACGCTTGG | -0.193

Sequence | PBM E-score
AACCCGAT | 0.375
ATATCGGC | 0.455
AGGATATC | 0.155
GTCGGACA | 0.347
CGGATCCG | 0.401
GGGTGATA | 0.167
TAATCCGA | 0.346
CATGTCCA | -0.0578
AAGTCCAG | -0.056
CTCCAGAG | -0.0749
ACTATGCA | -0.16
CCGCCCCG | 0.347
ACAACTTC | 0.00956
ATTACCGG | 0.434
CCGGATTA | 0.383
ATAACGGC | 0.355
AATCTCCT | 0.0543
CGTGATAA | -0.0733
ATCGCCCA | -0.0821
CGGATTTC | 0.426
TCCTCCGA | 0.308
AAACGCCG | 0.402
AAGACCGA | 0.413
CATGGTGA | -0.0558
ACCCGGAA | 0.346

Sequence | PBM E-score
CGGGTTTA | 0.474
ATTCGGGC | 0.308
CTTTCGTA | -0.158
TCAGCAAA | -0.157
GGTCGGAC | 0.342
AAGCTCAA | -0.167
AACCGATT | 0.263
CTCGGATA | 0.371
AGGGATAC | -0.181
CGGGTATA | 0.435
ATTATCCG | 0.391
ACCAAACT | -0.13
CATGGTGG | -0.137
AGCCGATC | 0.245
ATGTTTCA | -0.21
AAAACCGC | 0.109
CCGATAGA | 0.405
AGTAGTGA | -0.1
ACCCGGCC | 0.305
AGTAGCAG | -0.173
CTCCGGTA | 0.439
GGCCCGAA | 0.384
ACTCCGTA | 0.244
CGGTTCTA | 0.276
ATTCCGCG | 0.285

Sequence | PBM E-score
GTGGCCAC | 0.203
CGATAAAA | 0.382
CACTGGAA | -0.275
GCCGGAGC | 0.344
CCGATCCA | 0.269
AGAGCGGA | 0.13
GACTCCGC | 0.174
TCCGGAAA | 0.445
AACCGGCG | 0.382
CACCAAGC | -0.174
ATACCCCC | 0.283
ACGCCCGC | 0.183
AGGCGGAC | 0.288
CCGGAATC | 0.416
CGCCGATA | 0.426
ACGGCCCG | 0.249
ACCCGGTG | 0.249
GCCGGCAC | 0.327
CAACCCAC | -0.131
GGGGAGGA | 0.093
CACCGAGC | 0.297
ACTGTCAG | -0.224
ATGCCGGC | 0.287
CCGTTGCC | 0.299
AGGTCCGC | 0.33

Sequence | PBM E-score
CGGCCTGA | 0.183
CCTATCAG | -0.147
CCTTGAGA | -0.0628
AGCTCCGG | 0.43
ACGACGGA | 0.199
CGGAAGTC | 0.305
ATCTCCGA | 0.486
GATATCGC | 0.304
ACCGACGG | 0.38
AATTTACC | 0.0607
AGCGGCCG | 0.325
CGAAAGAG | 0.0191
GCGATAGC | 0.00865
ACGGCAAC | -0.0151
CCGGAGTC | 0.356
GATGAGCA | -0.0729
ATACCCGA | 0.398
CGAACCAG | -0.00442
CATTACCG | 0.198
ACGGCCTG | -0.0121
TACCATGA | -0.347
CGCTACGA | 0.111

Source: the supplement of paper PMC3334620
